The text below walks through data of the supplement of paper PMC5641865, “A screen for kinase inhibitors identifies antimicrobial imidazopyridine aminofurazans as specific inhibitors of the Listeria monocytogenes PASTA kinase PrkA” (The Journal of Biological Chemistry, 2017).

± gives the standard deviation of the averaged measurements.
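Note: End-point A600 read in BHI broth at 37 °C with 2% DMSO, inhibition computed as (1 − OD with compound plus ceftriaxone ÷ OD with ceftriaxone only) × 100.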

The test system of this assay is Listeria monocytogenes 10403S. In words: growth inhibition relative to ceftriaxone-alone control; higher = stronger potentiation of ceftriaxone growth inhibition. The note with it: 10 µM; ceftriaxone 1 ug/ml; 12 h.
With `Cn1cc(C2=C(c3cn(C4CCN(Cc5ccccn5)CC4)c4ccccc34)C(=O)NC2=O)c2ccccc21`, the growth inhibition is 40.6 ± 17%. The value for `CC(C)(C)c1cc(C=C(C#N)C#N)cc(Br)c1O` was 103 ± 6.1%; that for `Cc1ccccc1-n1c(Cn2cnc3c(N)ncnc32)nc2cccc(C)c2c1=O` was -7.86 ± 4.1%. Then `COC[C@H]1OC(=O)c2coc3c2[C@@]1(C)C1=C(C3=O)[C@@H]2CCC(=O)[C@@]2(C)C[C@H]1OC(C)=O` [Wortmannin], with 2.26 ± 1.5%; and `CCN1CCN(C(=O)Cc2ccc(Nc3ncc(F)c(Nc4ccc(C(=O)Nc5ccccc5Cl)cc4)n3)cc2)CC1` [Aurora A Inhibitor I], with 7.11 ± 13%. The value for `CN[C@@H]1C[C@H]2O[C@@](C)([C@@H]1OC)n1c3ccccc3c3c4c(c5c6ccccc6n2c5c31)C(=O)NC4` [Staurosporine] was 102 ± 5%; that for `O=c1[nH]c2ccc(Cl)cc2c(N[C@@H]2CN3CCC2CC3)c1-c1nc2ccccc2[nH]1` was 96.1 ± 3.4%.

As for `CNC(=O)Oc1cc(C)c(/C=C/c2cncc(C(=O)NC)c2)c(C)c1`, the growth inhibition turned out to be 3.06 ± 7%. In the case of `Cc1ccccc1-n1c(Cn2ncc3c(N)ncnc32)nc2cccc(C)c2c1=O`, the growth inhibition came to 15.4 ± 13%.
